Measured values: PubChem BioAssay AID651660 (Broad Institute, 2012)
Screen size: about 1,900 compounds; about 15 (0.8%) were called active. Shown is part of a subset that was picked to be rich in actives. Values without a mark were called inactive.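 Rule for the calls: active = every replicate shows at least 50% inhibition; inconclusive = mean inhibition at least 50% but some replicate below; inactive = the rest.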

Biological target: DNA repair protein RAD52 homolog (Homo sapiens) (UniProt P43351)
Sequence (P43351 whole entry, looked up): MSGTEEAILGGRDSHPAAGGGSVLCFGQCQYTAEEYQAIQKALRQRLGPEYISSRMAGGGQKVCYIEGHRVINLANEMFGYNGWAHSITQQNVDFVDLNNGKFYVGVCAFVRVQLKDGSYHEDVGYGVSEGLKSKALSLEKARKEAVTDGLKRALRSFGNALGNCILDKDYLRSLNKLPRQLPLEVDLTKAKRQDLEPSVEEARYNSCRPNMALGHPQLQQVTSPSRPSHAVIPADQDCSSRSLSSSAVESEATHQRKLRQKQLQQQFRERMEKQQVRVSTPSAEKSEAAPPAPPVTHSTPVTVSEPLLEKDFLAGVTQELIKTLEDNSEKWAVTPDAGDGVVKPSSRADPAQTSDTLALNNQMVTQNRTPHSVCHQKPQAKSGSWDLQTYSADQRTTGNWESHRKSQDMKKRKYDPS
Experiment: inhibition of RAD52-mediated strand annealing – biochemical, FRET, single point, primary screen (AID 651660);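 note: 0% = median of neutral control wells and 100% = median of positive control wells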
Details: Recombinant RAD52 ssDNA annealing, FRET fluorescence, 30 min; at 18.7 µM; hits give high values

Compound | inhibition
CCNC(=S)N(C)CCc1cc2c(c(OC)c1C=C1C(=O)N(C)C(=O)N(C)C1=O)OCO2 | -15%
CC(C)(C)C(O)C(Oc1ccc(Cl)cc1)n1cncn1 (stereo not given) | -119%
C=C1[C@@H](C)[C@H]2[C@H](Cc3ccccc3)NC(=O)[C@]23OC(=O)/C=C/[C@H](O)CCC[C@@H](C)C/C=C/[C@H]3[C@@H]1O | -0.777%
NCCc1c[nH]c2ccc(F)cc12 | 0.119%
CCC1(c2ccccc2)C(=O)N(COC)C(=O)N(COC)C1=O | -5.47%
CN1C(=O)N(C)C(=O)C2(Cc3ccccc3N3CCOCC32)C1=O (stereo not given) | -0.534%
c1cnc2c(c1)ccc1ncccc12 | -3.46%
COc1cc2c3cc1Oc1cc(ccc1O)C[C@@H]1c4c(cc(OC)c(O)c4Oc4ccc(cc4)C[C@H]3N(C)CC2)CCN1C | 77.6% (active)
C[N+]1(C)CCOC(O)(c2ccc(-c3ccc(C4(O)C[N+](C)(C)CCO4)cc3)cc2)C1 (stereo not given) | 61.8% (active)
O=C1NCCN2CCCC12 (stereo not given) | -1.15%
